Compounds with a hit are over-represented: about 1.2% of the library has one in this group of screens.
Avidin fluor: avidin bead compound fluorescence profile | Avidin beads, compound fluorescence 488/530 nm, flow cytometry; active compounds read high | fluorescence (KMESF) at 10 µM | 0.38% of 220,000 active | AID 1775; in the data active = fluorescence above about 47
RGS7-Gao reg: regulators of human RGS7-Galphao interaction; P09471; Multiplexed bead flow cytometry, RGS7-Galphao binding; actives lie on both sides; binding response (% of control), % at 10 µM; 0.35% of 220,000 active; AID 1439; in the data active = binding response below about 49% or above about 150%; inconclusive = no clear call, values can overlap the other calls; inactive = in between;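 also: fluorescent Galphao held in activated GDP-AlF4 state binding bead-coupled RGS7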
Target sequence (P09471 whole entry, looked up): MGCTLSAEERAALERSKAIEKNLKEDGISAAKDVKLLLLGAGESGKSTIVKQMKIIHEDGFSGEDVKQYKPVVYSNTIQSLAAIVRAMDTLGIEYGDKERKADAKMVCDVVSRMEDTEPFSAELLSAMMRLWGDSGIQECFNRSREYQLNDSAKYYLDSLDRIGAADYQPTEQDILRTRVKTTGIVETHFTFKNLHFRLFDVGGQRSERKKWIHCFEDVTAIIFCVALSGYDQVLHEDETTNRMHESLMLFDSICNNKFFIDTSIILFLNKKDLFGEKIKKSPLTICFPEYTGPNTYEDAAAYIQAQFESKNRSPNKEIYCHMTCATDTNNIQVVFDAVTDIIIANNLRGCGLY
GSH bead fluor: GSH bead compound fluorescence profile. 0.25% of 190,000 active. GSH beads flow cytometry, compound fluorescence 488/530 nm; active compounds read high. AID 1776. fluorescence (KMESF) at 10 µM; in the data active = fluorescence above about 89;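 also: glutathione beads carrying GST-tagged Bcl family fusion proteins plus one bare bead set; values are compound well signal with DMSO vehicle wells as background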
RGS8-Gao: human RGS8-Galphao interaction regulation; P09471; multiplexed bead flow cytometry, RGS8-Galphao binding; actives lie on both sides; response (percent of control binding), % at 10 µM; 0.34% of 220,000 active; in the data active = response below about 60% or above about 140%; inactive = in between;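 also: Galphao activated as the GDP aluminium fluoride complex binding bead-coupled RGS8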
RGS4-Gao reg: human RGS4-Galphao interaction regulation; Multiplexed bead flow cytometry, RGS4-Galphao binding; actives lie on both sides; binding response (% of control), % at 10 µM; 0.33% of 220,000 active; AID 1415; in the data active = binding response below about 49% or above about 150%; inactive = in between;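 also: fluorescent Galphao activated with aluminum fluoride binding bead-coupled RGS4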
RGS16-Gao HTS: modulates binding between human RGS16 and Galphao. O15492+P09471. bead-based flow cytometry RGS16-Galphao binding, fluorescence; actives lie on both sides. binding response (% of control), % at 10 µM. 0.38% of 220,000 active. AID 1441;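 also: Galphao activated by GDP with aluminum fluoride before binding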
Target sequence (O15492 whole entry, looked up): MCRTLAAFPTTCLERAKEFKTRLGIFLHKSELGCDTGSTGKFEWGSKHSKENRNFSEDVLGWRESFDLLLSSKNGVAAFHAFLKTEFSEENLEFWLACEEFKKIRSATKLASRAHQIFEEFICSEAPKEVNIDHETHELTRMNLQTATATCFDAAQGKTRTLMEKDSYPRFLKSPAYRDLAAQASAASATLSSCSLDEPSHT
Target sequence (P09471 whole entry, looked up): as the sequence (P09471 whole entry, looked up) above
RGS4-Gao HTS: RGS4-Galphao interaction regulator (human); shares compounds with RGS16-Gao HTS; multiplexed bead flow cytometry, RGS–Galpha-o binding; RGS4–Galpha-o binding response, % at 10 µM; 99% of 1,600 active; AID 1504;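 also: fluorescently labeled Galpha-o bound to GDP with aluminium fluoride binding biotinylated RGS beads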
Avidin counter: counter-screen: compounds disrupting biotin binding to avidin beads; streptavidin beads, fluorescein-biotin binding, flow cytometry; inhibition, % at 10 µM; 1,700 tested, under 10 active; shares compounds with RGS16-Gao HTS; AID 1783;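 active = inhibition above 50%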;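 also: median green fluorescence of gated singlet beads compared with DMSO control wells; 0% = DMSO wells and 100% = complete loss of bead fluorescence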
RGS8-Gao confirm: RGS8-Galphao interaction regulation, single point confirmation. binding response (% of control), % at 10 µM. bead-based flow cytometry RGS8-Galphao binding, fluorescence; actives lie on both sides. shares compounds with RGS16-Gao HTS. 3% of 1,700 active. AID 1836; in the data active = binding response below about 72% or above about 130%; inactive = in between;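 also: Galphao activated as GDP AlF4 complex before binding bead RGS8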
RGS7-Gao confirm: RGS7-Galphao interaction regulation, single point confirmation; shares compounds with RGS16-Gao HTS; bead-based flow cytometry RGS7-Galphao binding; actives lie on both sides; response (percent of control binding), % at 10 µM; 7.8% of 1,700 active; in the data active = response below about 75% or above about 130%; inactive = in between;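 also: fluorescent Galphao activated with GDP and aluminum fluoride binding bead-coupled RGS7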
RGS16-Gao conf: confirmation of regulators of human RGS16-Galphao interaction. shares compounds with RGS16-Gao HTS. bead-based flow cytometry, RGS16-Galphao binding; actives lie on both sides. response (% of control binding), % at 10 µM. 4% of 1,700 active; in the data active = response below about 74% or above about 130%; inactive = in between;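 also: Galphao activated as the GDP aluminium fluoride complex binding bead-coupled RGS16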
RGS4-Gao single: confirmation of regulators of human RGS4-Galphao interaction; AID 1840; shares compounds with RGS16-Gao HTS; 4% of 1,700 active; RGS4-Galphao binding, multiplexed bead flow cytometry; actives lie on both sides; binding response (% of control), % at 10 µM; in the data active = binding response below about 74% or above about 130%; inactive = in between
RGS19-Gao conf: RGS19-Galphao interaction regulation, single point confirmation | response (percent of control binding), % at 10 µM | bead-based flow cytometry RGS19-Galphao binding; actives lie on both sides | AID 1841 | shares compounds with RGS16-Gao HTS | 5% of 1,700 active; in the data active = response below about 50% or above about 160%; inactive = in between;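 also: 100% = no compound control and 0% = blank background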
* marks the source's active call; other numbers are inactive results; i = inactive; ? = inconclusive; . = no result given; [ ] = another dose, or the depositor's remark. Unless noted, no rule for the calls is given here.

SMILES	Avidin fluor	RGS7-Gao reg	GSH bead fluor	RGS8-Gao	RGS4-Gao reg	RGS16-Gao HTS	Avidin counter	RGS8-Gao confirm	RGS7-Gao confirm	RGS16-Gao conf	RGS4-Gao single	RGS19-Gao conf	others
CC(=O)Nc1cc(C(=O)NCc2ccco2)ccc1Sc1ccc(C)cc1	15	98	4	101	104	105	.	.	.	.	.	.
O=C(COc1ccc(C(=S)N2CCC(Cc3ccccc3)CC2)cc1)N1CCOCC1	5	105	13	104	103	101	.	.	.	.	.	.
Cc1cc(NC(=O)CSc2nc(C(C)C)nc3sc(C)c(C)c23)no1	12	101	31	100	98	102	.	.	.	.	.	.
COc1ccc(CCNC(=O)c2ccc(=O)[nH]n2)cc1OC	7	103	41	100	104	106	.	.	.	.	.	.
CC(C)(C)NC(=O)c1cccc2c1OC(C)(C)C2	1	89	12	66	87	20*	0	98	94	100	98	80	RGS4-Gao HTS=87*
CC(=O)Nc1ncc2c(n1)CC(c1ccco1)CC2=O (stereo unspecified)	14	94	26	98	97	99	.	.	.	.	.	.
Cc1ccc(OCCN2C(=O)c3ccccc3C2=O)c(C)c1	9	92	51	100	90	89	.	.	.	.	.	.
O=C1CC(/C=C/c2ccncc2)=Nc2ccccc2N1	99*	162*[activator]	24	96	117	96	-2	102	100	103	102	89	RGS4-Gao HTS=117*
CCCC(CCC)C(=O)Nc1ccc2c(c1)N(C(=O)CN1CCN(C)CC1)c1ccccc1CC2	6	119	24	129	121	253*[activator]	1	105	104	102	102	100	RGS4-Gao HTS=121*
CC(C)OCC1CC(CC(=O)Nc2ccc([N+](=O)[O-])cc2)C(=O)O1 (stereo unspecified)	12	95	11	101	99	101	.	.	.	.	.	.
O=C(C1CCC(CNS(=O)(=O)c2cccs2)CC1)N1CCCCC1 (stereo unspecified)	4	95	35	93	93	55	.	.	.	.	.	.
CC(C)NC(=O)CC1C(=O)N(Cc2ccccc2)C(C)c2nc3ccccc3n21 (stereo unspecified)	9	102	19	102	97	99	.	.	.	.	.	.
Cn1c(=O)cc(SCC(=O)N2CCCC2)c2ccccc21	6	101	38	101	98	94	.	.	.	.	.	.
CC(C)(C)c1nc(C(C)(C)C)c(Br)c(=O)[nH]1	2	99	7	103	101	101	.	.	.	.	.	.
O=c1c2ccccc2nc(/C=C/c2ccc3c(c2)OCO3)n1CCCO	107*	168*[activator]	12	105	109	136	1	103	102	105	102	105	RGS4-Gao HTS=109*
CCc1ccccc1NC(=O)CN(C)C(=O)CSc1nn(-c2ccccc2)c(=S)s1	15	101	20	99	101	101	.	.	.	.	.	.
CCCCn1nnc(NC(=O)c2cc3ccccc3o2)n1	4	127	33	148*[activator]	134	426	1	110	119	111	115	106	RGS4-Gao HTS=134*
COc1ccccc1N1CCN(S(=O)(=O)c2ccc3c4c(cccc24)C(=O)N3C)CC1	-3	-3.9*	31	16*	-21*	-19*	1	101	104	103	104	104
Oc1ccc(/C=N/Nc2ncnc3nc[nH]c23)cc1	2	?	.	52*	37*	33	-2	102	84	95	84	117
C=CCn1c(CNC(=O)c2ccccc2F)nnc1SCc1nc2ccccc2c(=O)[nH]1	.	.	10	.	.	.	-1	98	96	97	97	89
CCOCCCn1c(=S)[nH]c2cc(C(=O)NCC(OC)OC)ccc2c1=O	8	95	20	97	96	95	.	.	.	.	.	.
COc1nc(-c2ccccc2)cc(-c2ccccc2)n1	260*	207*[activator]	26	98	133	107	0	104	107	105	104	112	RGS4-Gao HTS=133*
Cc1ccc(C(=O)NCC(=O)OCC(=O)c2ccc3c(c2)NC(=O)CO3)cc1C	10	99	12	100	102	96	.	.	.	.	.	.
CCc1nc(SCc2cccnc2)[nH]c(=O)c1C	13	105	9	124	108	309*[activator]	1	92	91	91	92	68	RGS4-Gao HTS=108*
CC1CCN(c2ccccc2N)CC1	5	153*[activator]	33	131	163*[activator]	167	1	91	83	85	88	48*
SMILES	Avidin fluor	RGS7-Gao reg	GSH bead fluor	RGS8-Gao	RGS4-Gao reg	RGS16-Gao HTS	Avidin counter	RGS8-Gao confirm	RGS7-Gao confirm	RGS16-Gao conf	RGS4-Gao single	RGS19-Gao conf	others
Cn1ncc2c(NNC(=O)c3ccc(Cl)cc3Cl)ncnc21	8	105	14	97	104	80	.	.	.	.	.	.
COc1ccc(NC(=O)COC(=O)CNS(=O)(=O)c2ccc(F)c(F)c2F)cc1OC	9	109	16	107	113	132	.	.	.	.	.	.
Cc1nc(Cl)c(C(=O)NCCC(C)C)c(C)c1[N+](=O)[O-]	7	107	8	115	105	178*[activator]	1	97	95	96	96	80	RGS4-Gao HTS=105*
CCN(CC)S(=O)(=O)c1ccc2c(c1)nc(CCC(=O)Nc1ccc3c(c1)OCO3)n2CC	1	88	25	71	82	20*	-1	100	87	98	92	102	RGS4-Gao HTS=82*
CC(=O)c1cccc(NS(=O)(=O)c2ccc(N/C=C\C(=O)c3ccc(C)cc3)cc2)c1	25	264*[activator]	12	90	138	114	.	.	.	.	.	.	RGS4-Gao HTS=138*
CCCN1CNC(=S)N(c2ccccc2OC)C1	9	104	16	98	100	47	.	.	.	.	.	.
COC(=O)c1ccc(COC(=O)CNS(=O)(=O)c2ccc(C)cc2)cc1	12	100	65	100	102	98	.	.	.	.	.	.
N=c1c2c3c(sc2ncn1Nc1ccccc1)CCC3	15	?	.	101	105	101	.	.	.	.	.	.
Clc1ccc(-c2csc3ncnc(Cl)c23)cc1	16	103	15	102	105	104	.	.	.	.	.	.
CC1CN/C(=C\C(=O)c2ccccc2)C(=O)N1 (stereo unspecified)	3	44*	21	56*	49*	42	i	101	106	106	102	104

Assay outcomes from PubChem BioAssay.
